# Results published in PubChem BioAssay (NCATS).
# Results filed as inconclusive are left out. Active and inactive are the calls of the source. The call rests on the fitted dose curve; in most records, active means well fitted inhibition curve with a large enough effect in the signal ratio, with a control signal flat (not every such curve was filed as active); inconclusive means small, poorly fitted or top-dose-only effect, or effect the other way, or a change in a side signal; inactive means flat fitted curve, though single readings scatter; the % refers to the signal ratio.
# Target: Glucocorticoid receptor (Homo sapiens) (UniProt P04150)
# Experiment: qHTS assay for small molecule antagonists of glucocorticoid receptor signaling (AID 588533)
# Conditions: HeLa MMTV-bla, GRE beta-lactamase ratio, antagonist mode, 18 h; series mostly up to 76.8 µM; activity change, negative = inhibition: at the top concentration
# Description: NIH Chemical Genomics Center [NCGC] U.S. Environmental Protection Agency [EPA] National Institutes of Environmental Health Sciences [NIEHS] National Toxicology Program [NTP] NCGC Assay Overview The Glucocorticoid receptor (GR), a nuclear receptor subfamily member and its natural ligands includes […] etc. The GR is a validated drug target for inflammation. GR ligands such as dexamethasone are clinically available as anti-inflammatory drugs. Glucocorticoids implicate a role in carbohydrate, protein and lipid metabolisms and programmed cell death. They are also a component of many chemotherapy regimens for the treatment of leukemias, lymphomas, and myelomas because of their role in the induction of apoptosis.
# NCGC Assay Protocol Summary Using a beta-lactamase reporter-gene under control of glucocorticoid response element (GRE), a cell-based assay [CellSensor MMTV-bla HeLa cell line assay developed by Invitrogen] was used to measure GR ligands signaling. CellSensor MMTV-bla HeLa cells were used with assay medium containing 1% charcoal/dextran treated FBS, 0.1 mM NEAA, 1 mM sodium pyruvate and 25mM HEPES. The assay was performed in clear bottom black Greiner 1536-well plates. Library compounds were measured for their ability to inhibit the reporter gene activity. Compounds were screened in a titration series in 1536-well format. […] Data was normalized relative to Dexamethasone control (2 nM, 100%), and DMSO only wells (basal, 0%). Concentration-response titration points for each compound were fitted to the Hill equation yielding concentrations of half-maximal inhibition (IC50) and maximal response (efficacy) values. qHTS protocol for GR beta-lactamase assay in antagonist mode [Step] [Parameter] [Value] [Description] 1. Reagent; 5 uL; 1500 cells/well 2. Incubation; 37 C for 3-5 hrs 3. Compounds; 23 nL; 0.59 nM to 92 uM 4. […] Agonist (Stimulator); 1uL; Dexamethasone at 2 nM (final) concentration 6. Incubation; 37 C for 18 hrs 7. Detection reagent; 1 uL of CCF4-dye 8. Incubation; RT for 2 hrs 9. Detection; Fluorescence; Envision plate reader
# On the % scale 0 is the no-effect control and ±100 the full control effect.
# Chain of Glucocorticoid receptor (Homo sapiens) (P04150 whole entry, looked up): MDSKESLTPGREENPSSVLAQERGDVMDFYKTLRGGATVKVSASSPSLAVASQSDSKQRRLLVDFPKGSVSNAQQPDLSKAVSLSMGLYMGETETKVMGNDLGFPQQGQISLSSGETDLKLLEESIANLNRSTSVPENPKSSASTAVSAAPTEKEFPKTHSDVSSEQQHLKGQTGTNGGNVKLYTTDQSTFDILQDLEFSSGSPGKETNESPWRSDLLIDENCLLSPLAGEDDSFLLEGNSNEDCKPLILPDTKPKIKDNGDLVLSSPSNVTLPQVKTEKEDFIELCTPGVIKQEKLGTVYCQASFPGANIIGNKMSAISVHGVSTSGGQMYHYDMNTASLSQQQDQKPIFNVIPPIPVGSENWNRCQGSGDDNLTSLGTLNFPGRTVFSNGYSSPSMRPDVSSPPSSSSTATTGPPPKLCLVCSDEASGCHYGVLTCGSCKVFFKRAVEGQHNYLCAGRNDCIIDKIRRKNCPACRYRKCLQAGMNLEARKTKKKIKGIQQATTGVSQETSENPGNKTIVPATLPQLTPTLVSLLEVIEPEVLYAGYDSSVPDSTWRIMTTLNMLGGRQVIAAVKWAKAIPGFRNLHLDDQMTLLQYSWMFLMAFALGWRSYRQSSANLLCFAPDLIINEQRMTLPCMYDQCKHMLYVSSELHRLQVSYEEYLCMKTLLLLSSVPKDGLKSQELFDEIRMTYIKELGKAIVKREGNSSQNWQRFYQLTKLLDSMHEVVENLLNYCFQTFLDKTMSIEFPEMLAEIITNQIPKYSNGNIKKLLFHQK
SMILES,"activity change, negative = inhibition",outcome
c1ccc(P(c2ccccc2)c2ccccc2)cc1,2.47% (inactive),–
O=Cc1ccc2c(c1)OCO2,0.729% (inactive),–
C=CCCl,3.3% (inactive),–
Oc1ccc(Cl)c(Cl)c1Cl,7.07% (inactive),–
Nc1ccc(Cc2ccc(N)cc2)cc1,–,inactive
CC(C)CON=O,-10.8% (inactive),–
CCCC[N+](=O)[O-],-4.85% (inactive),–
N#C/C(N)=C(/N)C#N,21.6% (inactive),–
CC(=O)CCC(C)=O,7% (inactive),–
C=CC(=O)OCC(CC)CCCC (stereo not given),0.228% (inactive),–
c1ccc(NNc2ccccc2)cc1,-0.355% (inactive),–
O=[N+]([O-])c1ccc(Cl)cc1,–,inactive
CN1CSC(=S)N(C)C1,–,inactive
CN(C)c1ccc(N(C)C)cc1,1.37% (inactive),–
O=C(Cl)OCc1ccccc1,13.6% (inactive),–
Brc1cccc(-c2ccccc2)c1,3.1% (inactive),–
CN(C)c1ccccc1,-7.88% (inactive),–
O=[N+]([O-])CCO,1.47% (inactive),–
Clc1ccccc1,-10.1% (inactive),–
CC(C)(C)c1ccccc1O,–,inactive

SMILES,"activity change, negative = inhibition",outcome
CC(C)(COCC1CO1)COCC1CO1 (stereo not given),6.21% (inactive),–
Oc1cc(Cl)ccc1Cl,5.2% (inactive),–
Cc1coc2c1CCC(C)C2 (stereo not given),-3.8% (inactive),–
C[N+](=O)[O-],-0.33% (inactive),–
N#CCCCCC#N,-8.04% (inactive),–
CCOC(=O)CBr,-8.73% (inactive),–
CCNCC,4.75% (inactive),–
C=CC=O,4.88% (inactive),–
C=CCOCC1CO1 (stereo not given),25.6% (inactive),–
Cc1cnc[nH]1,-10.2% (inactive),–
NC1CCC(CC2CCC(N)CC2)CC1 (stereo not given),–,inactive
Clc1cccc(Cl)c1,11.3% (inactive),–
Nc1ccc(Oc2ccc(N)cc2)cc1,-8% (inactive),–
Oc1cc(Cl)cc(Cl)c1,25.3% (inactive),–
Nc1cc(Cl)ccc1Cl,-2.91% (inactive),–
O=[N+]([O-])c1ccccc1CCl,-14.8% (inactive),–
CCOC(=O)C1OC1(C)c1ccccc1 (stereo not given),7.36% (inactive),–
CCOP(=S)(OCC)Oc1nc(Cl)c(Cl)cc1Cl,–,inactive
Cc1ccc2c(c1N)C(=O)c1ccccc1C2=O,-24.1% (inactive),–
CCCBr,-20.3% (inactive),–
